# Compounds with a hit are over-represented: about 6% of the library has one in this group of screens.
# Tau fibril FP – inhibitors of human tau fibril formation; P10636; K18 P301L tau heparin fibrillization, Alexa594 FP, 6 h; Potency, µM (series often up to 57.7 µM), for inactives: top-dose activity, negative = inhibition, actives largely listed as inhibitors; actives 0.39% (n = 280,000); further: nearly all actives have a fitted effect of over 55% in size
# Target sequence (P10636 561-689 P618L limits assumed): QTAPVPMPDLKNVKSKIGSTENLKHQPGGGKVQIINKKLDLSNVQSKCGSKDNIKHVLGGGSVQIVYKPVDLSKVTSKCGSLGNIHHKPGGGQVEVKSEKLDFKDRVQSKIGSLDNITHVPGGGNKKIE
#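 Compound effects on tau fibrillization are measured by Alexa 594 fluorescence polarization (ex 555, em 632 nm). K18 P301L tau is used at 15 uM with 0.24 uM labeled tracer, and 20 uM heparin induces aggregation over 6 hr at 37 C.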
# Tau fluor cs – counter-screen for tau fibril formation inhibitors | tau K18 P301L Alexa594 fluorescence, heparin fibrillization | Potency, µM (series often up to 57.7 µM), for the others: top-dose activity change, negative = decrease | actives 0.93% (n = 280,000); further: nearly all actives have a fitted effect of over 55% in size
#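 Human K18 P301L tau (15 uM unlabeled plus 0.24 uM Alexa 594-labeled, final) in 100 mM sodium acetate pH 7 was mixed with compound and 20 uM heparin and incubated 6 hr at 37 C.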
# VDR inh – vitamin D3 receptor (human) inhibition; P11473; VDR-SRC2-3 peptide fluorescence polarization, 2 h; Potency, µM, inactives show max response, negative = inhibition, most hits filed as inhibitors; actives 0.93% (n = 400,000); AID 504847
# Target sequence (P11473 whole entry, looked up): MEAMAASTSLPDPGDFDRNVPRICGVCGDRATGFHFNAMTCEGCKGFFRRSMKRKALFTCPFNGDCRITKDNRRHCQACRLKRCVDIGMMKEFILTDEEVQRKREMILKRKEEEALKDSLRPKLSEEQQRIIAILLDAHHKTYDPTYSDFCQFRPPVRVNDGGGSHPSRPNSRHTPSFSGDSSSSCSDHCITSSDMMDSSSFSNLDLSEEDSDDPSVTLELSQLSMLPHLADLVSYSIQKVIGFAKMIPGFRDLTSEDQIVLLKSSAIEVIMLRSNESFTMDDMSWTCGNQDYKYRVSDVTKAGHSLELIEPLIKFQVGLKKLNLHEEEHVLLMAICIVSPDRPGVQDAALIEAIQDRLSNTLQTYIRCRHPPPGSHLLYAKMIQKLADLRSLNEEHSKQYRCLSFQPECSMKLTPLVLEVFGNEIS
#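 Fluorescence polarization assay measuring small-molecule disruption of VDR binding to the coregulator peptide SRC2-3. Compounds were pin-transferred (23 nl) into the reagent mix and incubated 2 h at room temperature before reading.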
# Tau ThT inhib – inhibitors of human tau fibril formation, thioflavin T binding. actives 2.1% (n = 270,000). AID 1460. recombinant tau K18 P301L, heparin-induced fibrillization, ThT fluorescence. P10636. Potency, µM (series often up to 57.4 µM), inactives show at the top dose activity, negative = inhibition, hits mostly inhibitors; further: nearly all actives have a fitted effect of over 55% in size
#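 ThT emission at 510 nm, taken 1 hr after adding 30 uM dye, quantifies aggregates formed when 20 uM heparin acts on human tau K18 P301L for 6 hr at 37 C.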
# PLK1 PBD block – PLK1 (human) polo-box domain binding inhibition; P53350; Plk1 PBD binding of FITC phosphopeptide, fluorescence polarization; Potency, µM, for inactives: max response, negative = inhibition, most hits filed as inhibitors; actives 2.8% (n = 360,000); further: series mostly up to about 57 µM; nearly all actives have a fitted effect of over 65% in size
# Sfp inh – inhibitors of Bacillus subtilis Sfp phosphopantetheinyl transferase; Potency, µM, inactives show largest response in the series, negative = inhibition, actives largely listed as inhibitors; Biochemical Sfp PPTase activity, qHTS; Q9F4F7; actives 3.5% (n = 310,000);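 further: the enzyme is Sfp with the accession as filed and its product quenches rhodamine fluorescence; 0% = enzyme reaction without inhibitor and -100% = no enzyme wells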
#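 Sfp 15 nM + cpd, 15 min RT; start w/ rhodamine-CoA 5 uM, BHQ-2-YbbR 12.5 uM (final); 50 mM Hepes pH 7.6, 10 mM MgCl2, 0.01% NP-40, 0.01% BSA; read 525/598 nm at 0 and 30 min.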
# Active calls of the source: *; ? = inconclusive; nt = not tested or not shown; [ ] = another dose, or the depositor's remark. The call rests on the fitted dose curve; in most records, active means well fitted curve in the direction sought with a large enough effect; inconclusive means small, poorly fitted or top-dose-only effect, or another doubt; inactive means no such curve, though single readings can be large; an effect the other way counts as inactive or inconclusive. Unless noted, on the % scale 0 is the no-effect control and ±100 the full control effect; potency means the concentration at half of the fitted maximal effect.
SMILES,Tau fibril FP,Tau fluor cs,VDR inh,Tau ThT inhib,PLK1 PBD block,Sfp inh
Cc1ccc(CNS(=O)(=O)c2ccc3[nH]c4c(c3c2)CCCC4)cc1,?,?,11%,1%,nt,nt
COC(=O)c1ccc(C(NC(=O)OCc2ccccc2)/C(C)=C/[C@@H](C)C(=O)NCCc2c[nH]c3ccc(OC)cc23)cc1 (stereo partly drawn),15%,?,nt,-20%,nt,12%
CC(C)CN(C(=O)COC(=O)Cc1c[nH]c2ccccc12)c1c(N)n(Cc2ccccc2)c(=O)[nH]c1=O,nt,nt,-12%,nt,-4%,nt
CNc1nc(NC#N)nc(SC)n1,nt,nt,?,nt,30µM*,-3%
C=CCSC1=C(C#N)C(c2ccc(OCC)cc2)CC(=O)N1 (stereo not drawn),5%,-5%,?,-11%,-19%,79µM*
COc1cccc(Cn2c(=O)c(C)nc3cnc(N(C)C)nc32)c1,nt,nt,0%,nt,nt,-8%
CN1c2ccccc2C(O)=C(C(=S)Nc2ccccc2)S1(=O)=O,-8%,-16%,-8%,-24%,-24%,-7%
CCCCn1c(N)c(N(CCOC)C(=O)c2ccc(COc3ccccc3)o2)c(=O)[nH]c1=O,nt,nt,6%,nt,-6%,nt
Cc1ccc(C)c(CN2C(=O)c3ccccc3S(=O)c3ccc(C(=O)N4CCCCC4)cc32)c1 (stereo not drawn),-5%,-2%,-18%,3%,nt,nt
O=S(=O)(c1ccccc1Br)N1CCN(c2nc(-c3cccs3)nc3ccccc23)CC1,nt,nt,-14%,nt,nt,nt
Nc1c(C(=O)NCC2CCCO2)sc2nc3c(c(-c4ccco4)c12)CC/C3=C\c1ccco1 (stereo not drawn),?,?,?,16µM*,?,32µM*
CC(=O)Oc1ccc(C(=O)[C@H]2[C@H]3C(=O)N(c4ccc(C)cc4)C(=O)[C@H]3[C@@H]3C=CC=NN32)cc1,-9%,-23%,-17%,?,-22%,-22%
CCN(CC)S(=O)(=O)c1ccc(N2CCOCC2)c(NC(=S)NC(=O)c2ccco2)c1,?,?,?,?,24µM*,20µM*
O=[N+]([O-])c1cc(Cl)cc(/C=N/NC(=S)Nc2ccc(S(=O)(=O)N3CCOCC3)cc2)c1O,6%,?,-13%,10µM*,17µM*,?
COc1cc(OC)c2c(c1C(CCN1CCCC(C)C1)c1ccc(N(C)C)cc1)OC(=O)CC2c1ccc(N(C)C)cc1 (stereo not drawn),nt,nt,11%,nt,nt,-25%
COC(=O)c1sc2nc3c(cc2c1N)COC(C)(C)C3,4%,-7%,2%,-13%,-5%,?
COc1ccc(-c2nc(-c3ccccc3)oc2Nc2c(C)cccc2C)cc1,3%,-3%,14%,-2%,nt,-17%
N#Cc1c(-c2ccccc2)nc(SCc2ccc(Cl)cc2)[nH]c1=O,nt,nt,79µM*,nt,?,8%
Cc1ccc(S(=O)(=O)NN2C(=O)/C(=C/c3cccc(F)c3)SC2=S)cc1,nt,nt,?,nt,?,-1%
Cc1ccc(NC(=S)NCc2ccc3c(c2)cc(C)n3C)c(C)c1,7%,?,?,-13%,19µM*,13%
COc1ccc(N/N=C(/C#N)S(=O)(=O)C(C)(C)C)cc1,0%,-1%,13%,-3%,-9%,17%
COc1ccc(OCCCn2c(CCNC(=O)C3CCCCC3)nc3ccccc32)cc1,nt,nt,-13%,nt,nt,nt
CCOC(=O)N1CCN(/[N+]([O-])=N/Oc2ccc([N+](=O)[O-])cc2[N+](=O)[O-])CC1,nt,nt,45µM*,nt,nt,-28%
O=C(O)CCCN1C(=O)C(=O)/C(=C(/O)c2ccccc2)C1/C=C/c1ccccc1 (stereo not drawn),-1%,-8%,?,-11%,13µM*,8%
Cc1nn(C)c(Oc2cccc(Cl)c2)c1C#N,-4%,-6%,?,-8%,8.4µM*,3%
SMILES,Tau fibril FP,Tau fluor cs,VDR inh,Tau ThT inhib,PLK1 PBD block,Sfp inh
CCCn1c2ccccc2c2cnn(CC(=O)Nc3cc(OC)c(OC)c(OC)c3)c(=O)c21,6%,-16%,-2%,-3%,nt,nt
Cc1[nH]n(-c2ccccc2)c(=O)c1/C=N/N1CCOCC1,-1%,-6%,7%,-11%,-10%,0%
COc1c(Br)cc(Br)cc1C(=O)O,6%,4%,-16%,-3%,0%,0%
C=C1C(C(=O)Nc2ccccc2)C1C(=O)Nc1ccccc1 (stereo not drawn),2%,6%,4%,0%,-12%,-2%
O=C(Nc1ccc(N=Nc2ccccc2)cc1)c1cccc(Cl)c1,1%,-9%,-14%,3.2µM*,-5%,6%
COc1ccc(C(Nc2ccccn2)c2ccc3ccc(C)nc3c2O)cc1C (stereo not drawn),3%,-19%,?,16µM*,nt,nt
O=C1CN(c2ccccc2)C(=S)N1C(=O)c1ccccc1,nt,nt,-28%,nt,27µM*,50µM*
CN1CCN(c2ccc(S(=O)(=O)N3CCCCC3)cc2NC(=O)/C=C/c2ccc(Cl)c([N+](=O)[O-])c2)CC1,nt,nt,4%,nt,-6%,nt
CCS(=O)(=O)c1ncc(Cl)c(C(=O)Nc2c(C(=O)c3ccc(C)cc3)oc3ccccc23)n1,-8%,?,1%,?,nt,nt
COc1ccc(-c2cn[nH]c2-c2ccc(OCc3ccc(F)cc3)cc2O)cc1OC,?,8.9µM*[quencher],-3%,-15%,-15%,45%
O=[N+]([O-])c1cc2c(cc1/C=N/n1c(-c3ccccn3)n[nH]c1=S)OCO2,-7%,-10%,-13%,?,?,22µM*
CCCCC(Sc1nc2cc3c(cc2c(=O)n1CCCC(=O)NCc1ccc(OC)cc1)OCO3)C(=O)OCC (stereo not drawn),1%,-14%,14%,-13%,nt,nt
Cc1n[nH]c(C)c1CCC(=O)N/N=C/c1cccc([N+](=O)[O-])c1,10%,1%,2%,-2%,-14%,18%
COc1ccc(NC(=O)COC(=O)c2ccco2)c([N+](=O)[O-])c1,10%,1%,-5%,-8%,27µM*,-13%
COc1ccccc1NC(=S)N(Cc1ccc(C)cc1)Cc1ccccn1,6%,-13%,-3%,-4%,1%,45µM*
CCSC1=C(C#N)C(c2ccccc2C)CC(=O)N1 (stereo not drawn),-1%,-4%,-5%,-6%,2%,18%
CCN(CC)S(=O)(=O)c1ccc(O)c(NC(=O)c2cc(-c3cc(OC)c(OC)c(OC)c3)nc3ccccc23)c1,nt,nt,-23%,nt,19µM*,45µM*
CCOC(=O)c1ccc(NC(=O)CC2Sc3ncnn3C2=O)cc1 (stereo not drawn),5%,-4%,1%,?,?,22µM*
O=C(CCn1nnc2ccccc21)Nc1nnc(Cc2ccccc2)s1,-18%,-25%,-26%,?,-29%,50µM*
Cc1cc2c(c(=O)o1)C(C1C=CCCC1)C(C#N)=C(N)O2 (stereo not drawn),1%,-9%,6%,-12%,1%,-7%
Cc1cc(NC(=O)CCC(=O)N(Cc2cccs2)C(C)(C)C(=O)NC2CCCCC2)no1,nt,nt,2%,nt,-12%,17%
COc1ccc(C(=O)Nc2cc(C(=O)c3ccccc3)c(C)oc2=O)cc1,?,-11%,32µM*,?,-14%,10µM*
